FAK inh = inhibitors of human focal adhesion kinase | Q05397 | biochemical FAK kinase activity assay | inhibition, %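 (tested at 7 µM)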 | 97,000 compounds, 0.84% hits; in the data active = inhibition above about 19%;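 also: 0% = DMSO and 100% = reference compound high control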
SDO1 yeast rescue = compounds rescuing growth of sdo1-depleted yeast, bone marrow failure model; S. cerevisiae sdo1-depleted JHY4D growth rescue, OD600 30 h; stronger effect = higher value; pdr5 snq2 efflux-pump mutant strain; z-score at 10 µM; 140,000 compounds, 0.21% hits; AID 817;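 active = z-score above 3 at both the 24 hr and the 30 hr optical density reads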;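 also: z-score against mean and SD of all compound wells on the same plate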
S1P2 antag = S1P2 (human) receptor antagonism; O95136; inhibition, % at 5 µM; cell-based S1P2 antagonist assay, inhibition at 5 uM; 97,000 compounds, 0.21% hits; in the data active = inhibition above about 45%;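 also: CRE beta-lactamase reporter cells expressing human S1P2 stimulated with S1P; 0% = agonist at EC80 alone and 100% = agonist plus reference antagonist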
Target sequence (O95136 whole entry, looked up): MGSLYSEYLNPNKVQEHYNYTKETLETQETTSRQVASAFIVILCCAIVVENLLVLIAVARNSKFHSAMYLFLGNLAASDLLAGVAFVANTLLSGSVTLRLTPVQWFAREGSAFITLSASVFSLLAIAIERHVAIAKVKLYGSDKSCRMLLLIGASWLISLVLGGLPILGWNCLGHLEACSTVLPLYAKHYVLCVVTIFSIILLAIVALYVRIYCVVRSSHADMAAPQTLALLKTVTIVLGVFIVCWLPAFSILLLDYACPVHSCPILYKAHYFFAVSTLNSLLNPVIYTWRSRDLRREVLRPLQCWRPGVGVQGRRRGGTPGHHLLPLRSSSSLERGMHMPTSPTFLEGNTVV
S1P2 agonist = S1P2 (human) receptor agonism; O95136; S1P2-expressing cell line, agonist reporter read-out; activation, % at 4.5 µM; 97,000 compounds, 0.46% hits; in the data active = activation above about 16%;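 also: 0% = vehicle low control and 100% = maximal reference agonist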
GALR2 blocker = antagonists of human galanin receptor 2 (GALR2); O43603; GALR2-expressing cells, antagonist mode; inhibition, % at 4 µM; 140,000 compounds, 0.39% hits; in the data active = inhibition above about 27%;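 also: cells stimulated with galanin 1-16 at roughly its EC80; 0% = agonist challenge control and 100% = basal control without agonist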
GALR2 agonist = agonists of human galanin receptor 2 (GALR2). O43603. GALR2-expressing cells, agonist activation read-out. activation, % (test concentration not listed). 140,000 compounds, 0.48% hits. AID 803; in the data active = activation above about 5%, passing the limit was not always enough;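 also: 0% = vehicle buffer wells and 100% = reference agonist at full effect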
Numbers without * were called inactive. In the library only some 1.9% were active in any assay of this set; here they are far more common.

What do the screens show for `O=C(Cn1cnc2c(nnn2Cc2ccc(F)cc2)c1=O)NCc1ccco1`?
FAK inh: 0; SDO1 yeast rescue: 0.64; S1P2 antag: -15; S1P2 agonist: 33*; GALR2 blocker: 6; GALR2 agonist: -1

What do the screens show for `CC1=C(C(=O)Nc2ccc(F)cc2)C(c2ccc(C)o2)C2=C(CC(C)(C)CC2=O)N1` (stereo not given)?
FAK inh: 0; SDO1 yeast rescue: -0.67; S1P2 antag: 11; S1P2 agonist: 21*; GALR2 blocker: 0; GALR2 agonist: -1

What do the screens show for `CC(=O)Nc1ccc2[nH]c3ccccc3c2c1`?
FAK inh: 3; SDO1 yeast rescue: 0.91; S1P2 antag: 0; S1P2 agonist: -4; GALR2 blocker: 9; GALR2 agonist: -4

How did C=CCn1c(N)c(C(=O)Nc2ccccc2)c2nc3ccccc3nc21 do in these assays?
SDO1 yeast rescue: -1.4; GALR2 blocker: -9; GALR2 agonist: 8.1*

Results for CCC1=NN(C(=O)Cc2ccc(OC)c(OC)c2)C(O)(C(F)(F)F)C1 (stereo not given) ?
SDO1 yeast rescue: 0.49; GALR2 blocker: -12; GALR2 agonist: -1

What do the screens show for `CCCCNC(=O)c1cc2c(=O)n3cccc(C)c3nc2n(Cc2ccccc2)c1=N`?
SDO1 yeast rescue: -0.64; GALR2 blocker: 4; GALR2 agonist: 7.7*

Results for COc1ccc(-c2cn(-c3ccccc3)c3[n+]2CCS3)cc1 ?
SDO1 yeast rescue: 0.18; GALR2 blocker: -6; GALR2 agonist: -1

What do the screens show for `CCCCN(CC)CCCNC(=S)Nc1ccc2nc3n(c(=O)c2c1)CCCCC3`?
SDO1 yeast rescue: -0.17; GALR2 blocker: 1; GALR2 agonist: 0

Results for COc1cc(Cn2c(N)c(C#N)c3nc4ccccc4nc32)cc(OC)c1 ?
FAK inh: 2; SDO1 yeast rescue: -0.16; S1P2 antag: -35; S1P2 agonist: 14; GALR2 blocker: -6; GALR2 agonist: 13*

Results for Cc1ccc(-c2[nH]ncc2/C=N/n2c(COc3ccccc3C)nc3ccccc3c2=O)cc1 ?
SDO1 yeast rescue: -0.03; GALR2 blocker: 6; GALR2 agonist: 0

Results for Cc1ccc(NC(=O)NNC(=O)Cn2nc(-c3ccccc3)c(-c3ccccc3)c(C#N)c2=O)cc1 ?
FAK inh: 4; SDO1 yeast rescue: -0.33; S1P2 antag: -11; S1P2 agonist: -8; GALR2 blocker: -6; GALR2 agonist: -3

How did c1nc(N2CCCC2)c2[nH]cnc2n1 do in these assays?
FAK inh: 34*; SDO1 yeast rescue: 1.8; S1P2 antag: 7; S1P2 agonist: -1; GALR2 blocker: -8; GALR2 agonist: 0

What do the screens show for `Cc1ccc(-n2nnc3c(=O)n(Cc4cccc(C)c4)cnc32)cc1`?
FAK inh: 1; SDO1 yeast rescue: -0.56; S1P2 antag: -8; S1P2 agonist: -2; GALR2 blocker: 6; GALR2 agonist: -3

What do the screens show for `Cc1c(Cc2ccccc2)sc(NC(=O)c2ccco2)c1C(N)=O`?
FAK inh: 25*; SDO1 yeast rescue: -2; S1P2 antag: -19; S1P2 agonist: -6; GALR2 blocker: 1; GALR2 agonist: 2

How did CN1CCN(Cc2nc3ccccc3c(=O)n2Cc2nc(-c3ccc4ccccc4c3)cs2)CC1 do in these assays?
SDO1 yeast rescue: -2; GALR2 blocker: 11; GALR2 agonist: 7.7*

Results for CCc1nc(N)c(C#N)c(-c2ccc(OC)c(OC)c2)c1C ?
FAK inh: 4; SDO1 yeast rescue: -0.32; S1P2 antag: -20; S1P2 agonist: -1; GALR2 blocker: 5; GALR2 agonist: 1

How did Cc1ccc2nc3c(cc(C#N)c(=O)n3CC3CCCO3)c(=O)n2c1 (stereo not given) do in these assays?
SDO1 yeast rescue: 1.4; GALR2 blocker: -5; GALR2 agonist: 6.8*

What do the screens show for `CCc1ccc(NC(=O)C2(c3ccccc3)CC2(Cl)Cl)cc1` (stereo not given)?
FAK inh: -3; SDO1 yeast rescue: -1.8; S1P2 antag: 4; S1P2 agonist: 25*; GALR2 blocker: 5; GALR2 agonist: -2

Results for Cc1ccc(CNC(=O)c2oc3ccc(S(=O)(=O)N4CCOCC4)cc3c2C)cc1 ?
FAK inh: 0; SDO1 yeast rescue: -0.12; S1P2 antag: 50*; S1P2 agonist: -6; GALR2 blocker: 6; GALR2 agonist: -2

How did COCCCNC(=O)c1c(N)n(/N=C/c2cccs2)c2nc3ccccc3nc12 do in these assays?
SDO1 yeast rescue: -0.99; GALR2 blocker: -12; GALR2 agonist: 20*

What do the screens show for `CCOC(=O)c1cc2c(=O)n3ccccc3nc2n(CCOC)c1=NC(=O)C(C)(C)C`?
FAK inh: 8; SDO1 yeast rescue: 1; S1P2 antag: 10; S1P2 agonist: 25*; GALR2 blocker: -18; GALR2 agonist: 8.7*

Results for COc1cc2c(cc1OC)C1=C(C#N)CCC(=NC(=O)c3ccc(Cl)cc3)N1CC2 ?
FAK inh: -2; SDO1 yeast rescue: -0.67; S1P2 antag: -14; S1P2 agonist: 55*; GALR2 blocker: -15; GALR2 agonist: 1

Results for COc1cc(/C=C(/C#N)c2nc3ccccc3[nH]2)ccc1OCC(=O)Nc1ccccc1C(C)C ?
FAK inh: 12; SDO1 yeast rescue: -3.2; S1P2 antag: 2; S1P2 agonist: 19*; GALR2 blocker: 4; GALR2 agonist: -2

How did Cc1c(CN(C)C)c2c(n1C)C(=O)c1ccc(Br)cc1-2 do in these assays?
FAK inh: -5; SDO1 yeast rescue: 1.7; S1P2 antag: -37; S1P2 agonist: 0; GALR2 blocker: -6; GALR2 agonist: 4

Results for Fc1ccccc1N1CC(c2ccccc2)C(c2cccs2)=N1 (stereo not given) ?
FAK inh: 0; SDO1 yeast rescue: 0.56; S1P2 antag: -34; S1P2 agonist: 23*; GALR2 blocker: -7; GALR2 agonist: 46*

What do the screens show for `CCN(CC)c1ccc2c(C)c(CN3CCOCC3)c(=O)oc2c1`?
FAK inh: 2; SDO1 yeast rescue: 0.17; S1P2 antag: -20; S1P2 agonist: 26*; GALR2 blocker: -1; GALR2 agonist: 6.2*

Results for O=C(CNC(=S)N(Cc1ccccc1)Cc1cccnc1)NC1CCCC1 ?
SDO1 yeast rescue: 2; GALR2 blocker: 6; GALR2 agonist: -2

How did COc1ccc(N2CCn3c2nc2c3c(=O)n(CCCc3ccccc3)c(=O)n2C)c(OC)c1 do in these assays?
FAK inh: 4; SDO1 yeast rescue: -1.5; S1P2 antag: 58*; S1P2 agonist: -4; GALR2 blocker: 0; GALR2 agonist: -1

Results for COc1ccc(C2=Nn3c(nnc3-c3ccccc3)SC2)cc1OC ?
FAK inh: -2; SDO1 yeast rescue: -0.88; S1P2 antag: -37; S1P2 agonist: 27*; GALR2 blocker: -7; GALR2 agonist: 4

Results for C=CCNc1ncnc2c1[nH]c1ccc(C)cc12 ?
FAK inh: 25*; SDO1 yeast rescue: 0; S1P2 antag: 19; S1P2 agonist: -8; GALR2 blocker: 17; GALR2 agonist: -2

How did Cc1c(C(=O)OCC(C)C)[nH]c2c1C(=O)CC(c1ccco1)C2 (stereo not given) do in these assays?
FAK inh: 15; SDO1 yeast rescue: -0.91; S1P2 antag: 2; S1P2 agonist: -1; GALR2 blocker: -3; GALR2 agonist: 3
